Source: PubChem BioAssay (several laboratories)
L major viab: inhibitors of Leishmania major promastigote growth; AID 1063; Leishmania major promastigotes, resazurin fluorescence viability; inhibition, % at 10 µM; 9% of 200,000 active; in the data active means inhibition above about 50%;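 further: promastigotes grown with compound for 44 hours at 28 °C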
Arbovirus inh: arbovirus infection inhibition | arbovirus infection cell-based antiviral screen | inhibition, % at 10 µM | 0.37% of 200,000 active; in the data active means inhibition above about 30%
WT yeast gro inh: growth inhibition of WT yeast, mitochondrial fusion screen. inhibition, % at 10 µM. 2.1% of 190,000 active. AID 1362. mitochondrial fusion phenotypic screen, WT strain; in the data active means inhibition above about 58%; tested in S. cerevisiae
CHOP inh: inhibitors of CHOP induction in ER stress response | CHO-K1 CHOP-promoter luciferase, tunicamycin-induced, 15-18 h | inhibition, % at 10 µM | 3.8% of 220,000 active;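 active means compounds that reduced the stress-induced luciferase reporter signal by more than about 70% of percent inhibition, limit read from the data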;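 further: 0% = tunicamycin plus vehicle and 100% = wells without tunicamycin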
* hit, by the source's call; nt = not tested or not shown. This is a sample that favours compounds with a hit; in the whole collection about 12% have one here.

SMILES	L major viab	Arbovirus inh	WT yeast gro inh	CHOP inh
CC(=O)Nc1ccc(N=Cc2ccc[nH]2)cc1	-4	-2	3	15
COc1ccccc1C(=O)NC(=S)Nc1cc(C(=O)O)ccc1C	-7	7	-13	0
CCCCCn1c(CN2CCN(c3cccc(Cl)c3)CC2)nc2c1c(=O)n(C)c(=O)n2C	10	nt	nt	nt
CCOC(=O)C1(CCOC)CCN(C(C)CCc2ccc(OC)cc2)CC1 (stereo not drawn)	91*	-6	-13	9
CCCCNC(=O)C1CCN(Cc2ccc(OCc3ccccc3)cc2)CC1	82*	-35	0	-18
C[C@@H]1CC=C[C@H]2[C@H]1C(=O)N(Cc1ccccc1)[C@H]2c1ccc(/C=C/c2ccccc2)cc1F	nt	nt	nt	16
Cn1c(SCC(=O)NCc2ccco2)nnc1-c1c[nH]c2ccccc12	-5	-2	-3	31
COc1ccc(-c2cc(C#N)nc(N3CCNCC3)n2)cc1	100*	-37	-5	-22
O=C(NC(Cc1ccccc1)C(=O)O)c1ccccc1 (stereo not drawn)	4	-2	8	13
Cc1cc(C)n(-c2nc(NC(C)C)nc(NC(C)C)n2)n1	4	-3	5	-168
CCOC(=O)NC(=O)CSc1nnnn1-c1ccccc1	-9	-3	-4	10
COc1ccc(OCC2CCCN(Cc3nc(CC4CC4)no3)C2)cc1 (stereo not drawn)	-3	5	0	27
O=C(c1ccc(F)cc1)N1CCCCC(S(=O)(=O)c2ccccc2)C1=O (stereo not drawn)	-2	5	0	6
S=C(NCCc1ccc(Cl)cc1)NC1CCCC1	18	10	65*	-7
c1ccc(Nc2nc(-c3ccncc3)cs2)cc1	7	25	11	65
Cc1ccc(S(=O)(=O)c2ccc(Cl)cc2)cc1S(=O)(=O)NC(C)C(=O)O (stereo not drawn)	52*	9	-6	11
N#C/C(=C\c1ccc(OCC(N)=O)cc1)c1ccccc1	58*	-8	16	27
O=c1[nH]c(CN2CCN(CCO)CC2)nc2ccccc12	1	10	-5	9
Fc1ccc(CN2C3=NCCCN3c3ccccc32)cc1	-3	-4	14	-16
CCOC(=O)Cn1c(=O)oc2cc(S(=O)(=O)N3CCCc4ccccc43)ccc21	81*	22	19	60
COC(=O)C1=C(N)Oc2cc(C)n(CCCn3ccnc3)c(=O)c2C1c1ccc(Cl)cc1 (stereo not drawn)	-6	-7	15	77*
CN(C)CCCN(C(=O)CCOc1ccccc1)c1nc2c(F)cccc2s1	50*	0	11	19
COc1ccccc1-c1nnc2sc(COc3ccc(Cl)cc3Cl)nn12	21	-6	-18	37
Cc1ccc(O)c(C(CC(=O)N2CCCC2)c2ccccc2)c1 (stereo not drawn)	-3	3	0	10
CSc1cnc2c(N)nc(N(C)C)nc2n1	58*	0	-2	-12
SMILES	L major viab	Arbovirus inh	WT yeast gro inh	CHOP inh
O=C1/C(=C/c2cccnc2)Oc2cc(OS(=O)(=O)c3ccc(F)cc3)ccc21	14	2	-9	38
COc1ccccc1NC(=S)NNC(=O)c1ccccc1Br	6	3	-8	7
CCc1cccc(CC)c1NC(=O)COC(=O)CC1c2ccccc2CCN1S(=O)(=O)c1ccccc1 (stereo not drawn)	13	14	-11	-1
Cc1nonc1C1CCCN1Cc1nc(-c2ccccc2Cl)oc1C (stereo not drawn)	16	0	-10	14
c1ccc(-c2csc(Nc3cccnc3)n2)nc1	58*	-10	-2	43
Fc1ccc(-c2cc3nc(-c4ccccc4)cc(N4CCN(CCN5CCOCC5)CC4)n3n2)cc1	77*	-22	-9	39
COC(=O)c1ccc(-c2noc(CN(C)CC3CCCCO3)n2)cc1 (stereo not drawn)	-3	11	11	8
Cc1cc(/C=C\c2ccccc2)nc2ccccc12	14	1	71*	31
CCOc1ccc(OCc2cccc(C(=O)N/N=C/c3cccnc3)c2)cc1	58*	-8	31	23
N#C/C(=C(/O)CN1CCCCC1)c1nc(-c2ccc(Cl)cc2)cs1	-3	11	11	42
O=C(Nc1nc(-c2ccccc2)cs1)C1CCCN(S(=O)(=O)c2cccc([N+](=O)[O-])c2)C1 (stereo not drawn)	93*	-7	-2	40
O=C(CNC(=O)c1ccccc1)N/N=C/c1cc(Br)ccc1O	80*	-18	-7	66
CCCOC(=O)Nc1sc2c(c1C(N)=O)CCCC2	-3	-2	1	13
CC(C)CCN1CCN(Cc2nc3c(s2)CCCC3)CC1CCO (stereo not drawn)	75*	-8	11	8
Cc1cccc2sc(N(CCN(C)C)C(=O)c3cc(Cl)sc3Cl)nc12	0	-2	16	72*
CCCCOc1ccc(CN2CCCCC2)cc1	93*	-21	9	31
COc1ccccc1N1CCN(C(=O)CSc2ncnc3scc(-c4ccccc4)c23)CC1	3	6	21	11
O=C1C(Cl)=C(N2CCC(C(=O)O)CC2)C(=O)c2ccccc21	nt	nt	nt	18
Cc1ccc(C)c(-n2cc(CN3CCCN(C=O)CC3)c(-c3ccccc3)n2)c1	5	5	12	18
COc1ccc(/C=N/NS(=O)(=O)c2ccccc2)cc1OC(=O)c1ccc(C)cc1	-4	-5	-2	74*
CCN1C(=O)/C(=C\c2cccn2-c2ccc([N+](=O)[O-])cc2)N(CC)C1=S	0	-13	2	74*
CSc1nc2ccc(NS(=O)(=O)c3c(Cl)cccc3Cl)cc2s1	13	20	67*	20
OCC1OC(n2cnc3ccccc32)CC1O (stereo not drawn)	nt	nt	nt	7
C=CCn1c(SCc2nc3sc4c(c3c(=O)[nH]2)CCCC4)nc2ccccc2c1=O	84*	0	23	-8
COc1ccccc1NS(=O)(=O)c1cc(N/C(=N\S(=O)(=O)c2ccccc2)c2ccc(F)cc2)ccc1Cl	99*	5	-1	55
SMILES	L major viab	Arbovirus inh	WT yeast gro inh	CHOP inh
O=C(N/N=C/c1ccc(-c2ccccc2[N+](=O)[O-])o1)[C@H]1C[C@@H]1c1ccccc1	90*	-17	39	64
Cc1ccc(S(=O)(=O)N2CCN(S(=O)(=O)N3CCCCC3)CC2)cc1	-4	8	5	-18
O=C1/C(=C/c2cccnc2)CC/C1=C\c1cccnc1	82*	-6	3	-16
CCOC(=O)C1CCN(CC(O)COCc2cccs2)CC1 (stereo not drawn)	79*	4	15	-3
CCN1CCN(C(=S)NCc2ccc(C)cc2)CC1	83*	-3	4	1
CC/C(=N/NC(=O)c1ccc(Br)cc1)c1ccc(OCCN2CCOCC2)cc1	-5	-7	2	24
CSc1ccc(-c2nc3cnccn3c2Nc2ccc3c(c2)OCO3)cc1	100*	-23	21	-12
Cc1ccc(CNC(=O)C2CC(=O)N(c3ccc(OCC(=O)N4CCCC4)cc3)C2)cc1 (stereo not drawn)	3	8	-7	-21
CC(=O)NC1=NC(=O)/C(=C/c2cn(C(C)=O)nc2-c2ccccc2)S1	10	-6	-4	73*
